From PubChem
In the library only some 7.1% were active in any assay of this set; here they are far more common.
SW480 rereplic: A quantitative high throughput screen for small molecules that induce DNA re-replication in SW480 colon adenocarcinoma cells | actives 1.8% (n = 340,000) | Potency, µM (top dose mostly 46.1 µM), for the others: at the highest dose re-replication activation, usual class: activators | SW480 DNA re-replication, Hoechst DNA content imaging, 48 h; further: % of control where 0% means no effect; nearly all actives have a fitted effect of over 55% in size
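First, 250 cells per well were seeded. Next, compound or vehicle (23 nL) was pinned in, plates sat 48 hr at 37 C. Finally Hoechst was added for 40 min before fluorescence scanning.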
ELG1 repair inh: qHTS screen for small molecules that inhibit ELG1-dependent DNA repair in human embryonic kidney (HEK293T) cells expressing luciferase-tagged ELG1. HEK293T ELG1-luciferase reporter, luminescence, 16 h; DNA damage induced by 5-fluorouridine. actives 2.3% (n = 330,000). AID 504467, 2011. Potency, µM (doses to about 46.1 µM), for the others: top-dose activity change, negative = inhibition, most hits filed as inhibitors; further: on the % scale 0 is the no-effect control and ±100 the full control effect; nearly all actives have a fitted effect of over 55% in size
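DMSO vehicle served as the neutral condition. Each well held 2,000 cells given 5-fluorouridine plus compound; after 16 hr at 37 °C/5% CO2, ONE-Glo was added and luciferase measured 30 min later.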
A-T KAP1 phos: qHTS Assay for Identifying a Potential Treatment of Ataxia-Telangiectasia | F2112 A-T fibroblasts, KAP-1 phosphorylation AlphaLISA; neocarzinostatin DNA damage 30 min before lysis | Potency, µM (doses to about 57.5 µM), for the others: at the highest dose activation, usual class: activators | actives 0.19% (n = 320,000); further: % of control where 0% means no effect; nearly all actives have a fitted effect of over 45% in size
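ATM-like activity read as KAP-1 phosphorylation via AlphaLISA donor/acceptor antibody pairs after lysis and 6 hr at 25C. Cells were ATM-null patient fibroblasts (F2112, hTERT), dosed 60 min, then exposed to the DSB inducer NCS for 30 min.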
p53 reactivation: qHTS assay for re-activators of p53 using a Luc reporter. H1299 p53-A138V BP100-luciferase reporter, luminescence, 24 h. Potency, µM (top dose mostly 92.2 µM), for inactives: at the highest dose activity change, positive = activation, actives largely listed as activators. actives 0.063% (n = 320,000); further: % of control where 0% means no effect; nearly all actives have a fitted effect of over 45% in size
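p53-null H1299 cells stably carrying temperature-sensitive p53-A138V and a BP100-luciferase reporter were pinned with compounds (4-point, 1:5 series) and held 24 hrs at 37 deg C. Luminescence was read 10 min after detection reagent.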
ELG1 genotox: qHTS screen for small molecules that induce genotoxicity in human embryonic kidney (HEK293T) cells expressing luciferase-tagged ELG1; HEK293T ELG1-luciferase reporter, luminescence, 16 h; Potency, µM (top dose mostly 46 µM), for the others: at the highest dose activity change, positive = activation, actives largely listed as activators; actives 1.3% (n = 330,000); further: % of control where 0% means no effect; nearly all actives have a fitted effect of over 60% in size
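Step 1: seed 2,000 HEK293T ELG1-luciferase cells per well. Step 2: add compound or DMSO, incubate 16 hr at 37 °C. Step 3: ONE-Glo, 30 min at room temperature, read luminescence.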
MCF10A rereplic: A quantitative high throughput screen for small molecules that induce DNA re-replication in MCF 10a normal breast cells; MCF 10A DNA re-replication, Hoechst nuclear intensity, 48 h; Potency, µM (series often up to 46.1 µM), for inactives: at the top dose activity, positive = re-replication, most hits filed as activators; actives 2.9% (n = 350,000); further: % of control where 0% means no effect; nearly all actives have a fitted effect of over 50% in size
The depositor's hits bear a star; ? = inconclusive; . = not tested or not shown; [ ] = remark or other dose. The call rests on the fitted dose curve; in most records, active means well fitted curve in the direction sought with a large enough effect; inconclusive means small, poorly fitted or top-dose-only effect, or another doubt; inactive means no such curve, though single readings can be large; an effect the other way counts as inactive or inconclusive. Potency means the concentration at half of the fitted maximal effect.

SMILES	SW480 rereplic	ELG1 repair inh	A-T KAP1 phos	p53 reactivation	ELG1 genotox	MCF10A rereplic
CCOc1ccc(Nc2oc(-c3cccc(Cl)c3)nc2C#N)cc1	?	?	.	8%	?	16µM*
CSc1ccc(/C=N/NC(=O)c2cccs2)cc1	-3%	?	-1%	?	?	0%
Cc1cc(N2CCN(C)CC2)nc2ccc(NC(=S)N3CCCCCC3)cc12	14%	4%	-1%	15%	2%	?
Cc1cc(OCC(=O)c2cccc(C(F)(F)F)c2)n2cnnc2n1	0%	3%	-3%	-1%	-1%	5%
CCC(NC(=O)/C(=C\c1ccc2c(c1)OCO2)NC(C)=O)C(=O)O (configuration not stated)	-2%	10%	4%	-3%	0%	-1%
CC1=C(C(=O)Nc2ccccn2)C(c2cccnc2)n2nnnc2N1 (configuration not stated)	?	16%	-5%	-9%	3%	8.2µM*
CCc1ccc2c(c1)/C(=C/C(=O)c1cccs1)C(=O)N2	9.2µM*	27%	-11%	-71%	?	?
COc1ccc(S(=O)(=O)N2CCN(Cc3cc(=O)n4ccccc4n3)CC2)cc1	-4%	?	-3%	-1%	1%	-6%
CCOc1ccc(NC(=S)Nc2ccc3nsnc3c2)cc1	21µM*	-1%	32%	-36%	0%	?
CCn1c(SCC(=O)N2CCN(c3ccccc3)CC2)nnc1-c1c[nH]c2ccccc12	?	13µM*	-1%	-4%	-10%	16%
O=C(NCC1CCCO1)C(C(=O)c1ccccc1)n1ccccc1=O (configuration not stated)	-13%	13%	28%	-10%	0%	-191%[0.0737 µM]
O=[N+]([O-])c1ccc(-n2nnnc2-c2ccccc2)c([N+](=O)[O-])c1	5.2µM*	?	12%	-24%	-17%	4.1µM*
COc1ccc(CNCCc2ccccc2)cc1OCC(N)=O	-2%	18%	-3%	-1%	5%	6%
O=C(OCc1ccccc1)c1cccnc1	7%	.	.	.	.	2%
CCCc1ccc(C(=O)/C=C/N(C)C)cc1	73%	?	3%	9%	9.2µM*	?
O=C(O)c1ccc(N/N=C/c2cn(Cc3ccccc3F)c3ccccc23)cc1	?	?	15%	?	?	21µM*
COc1ccccc1N1CCN(C(=O)CSc2nnc(C)n2C2CC2)CC1	-8%	14%	12%	-4%	0%	21%
COc1ccc(C(=O)c2c(N)sc3c2CCN(C(=O)OC(C)(C)C)C3)cc1	?	23µM*	-3%	-4%	-14%	?
CC(C)n1ncc2c(C(=O)Nc3cccc(S(=O)(=O)N(C)C)c3)cc(C3CC3)nc21	10%	21µM*	-1%	-16%	-9%	?
Cc1ncc(CO)c2c1Oc1nc(-c3ccccc3F)nc(SCC(=O)N(C)c3ccccc3)c1C2	-36%	2.9µM*	0%	2%	-8%	?
Cc1ccc(CNC(=O)/C=C/c2ccc(S(=O)(=O)N3CCOCC3)cc2)cc1	0.82µM*	-14%	-8%	-6%	-4%	?
COc1cc(OC)c2c(-c3cccc(-c4ccc(O)cc4)c3)cc(=O)oc2c1	?	?	16%	-5%	-2%	?
Nc1ccc([N+](=O)[O-])cc1C(=O)NNC(=O)c1ccco1	-1%	8%	0%	1%	1%	20%
Oc1ccccc1/C=N/Nc1nc2ccccc2o1	?	?	-4%	?	9.2µM*	7%
CSc1nc(SCC(=O)O)c2c3c(sc2n1)COC(C)(C)C3	-8%	?	?	-5%	2%	-2%
SMILES	SW480 rereplic	ELG1 repair inh	A-T KAP1 phos	p53 reactivation	ELG1 genotox	MCF10A rereplic
Cc1cc(C)n(C(C)CNS(=O)(=O)c2ccc(C)c(C)c2)n1 (configuration not stated)	-2%	-2%	1%	1%	0%	1%
Cc1ccc(NC(=O)COC(=O)C2CCC2)cc1S(=O)(=O)N1CCCCC1	-2%	3%	7%	-1%	0%	-2%
Cc1cc(C)c(C(=O)CC(=O)c2cccnc2)c(C)c1	?	.	.	.	.	27%
NC(=O)NC(=O)COC(=O)c1ccc(Cl)c(S(=O)(=O)N(Cc2ccccc2)c2ccc(Cl)cc2)c1	20%	-9%	-8%	-12%	-1%	21µM*
CC(C)Oc1ccccc1C1CC(=O)Nc2cc3c(cc21)OCCO3 (configuration not stated)	1.6µM*	?	3%	4%	-3%	?
COc1ccc2nc(-c3ccc(N)cc3)[nH]c2c1	-5%[9.22 µM]	?	-1%	-26%	?	-8%
Cc1ccc(Cl)c(OCC(=O)Nc2ccccc2N2CCCCC2)c1	3.7µM*	-4%	15%	1%	27%	?
COc1ccccc1N(C(=O)c1snc(C(N)=O)c1N)C(C(=O)NC1CCCCC1)c1cccc(OC)c1OC (configuration not stated)	?	-7%	18%	-1%	-9%	?
Cc1ccc2c(c1)[C@H]1[C@H](CO2)[C@H](c2ccccc2)[C@]2(C)C(=O)Nc3cc(F)c(F)cc3C(=O)N12	23µM*	-4%	3%	0%	1%	5.2µM*
CC(=O)NCc1ccc(S(=O)(=O)N2CCN(S(=O)(=O)c3ccc4ccccc4c3)CC2)cc1	19%	-13%	-4%	-4%	?	?
Cc1cc(NC(=O)CCC(=O)N(CCC(C)C)C(C(=O)NCC2CCCO2)c2ccccc2C)no1 (configuration not stated)	0%	-4%	-1%	-8%	-5%	-2%
CN(C)c1ccc(/C=N/NC(=O)c2ccccc2)cc1	12%	?	1%	0%	?	23%
Cc1cc(C)c(OCC(=O)Nc2cccc(O)c2)cc1C	-1%	?	-1%	?	5.2µM*	-2%
Cc1ccc(NC(=O)C2CCN(S(=O)(=O)c3ccc4ccccc4c3)CC2)nc1	0%	?	14%	17%	2%	4%
CC(=O)C1CCC2C3CCC4CC(=O)CCC4(C)C3C(C)(O)CC12C (configuration not stated)	-5%	.	.	.	.	12%
CCN(CC)CCCNC(=O)c1oc2ccc(S(=O)(=O)N3CC(C)CC(C)C3)cc2c1C (configuration not stated)	?	-3%	-3%	8%	4%	36%
